Experimental data reported in PMC6792352, “Limited Chemical Structural Diversity Found to Modulate Thyroid Hormone Receptor in the Tox21 Chemical Library” (Environmental Health Perspectives, 2019).
Structures can show the parent of a compound that is named as a salt.

What follows are compounds tested on thyroid hormone receptor (endogenous TRα and TRβ). Settings: read-out: Average AC50 (uM) GH3-TRE-Antag, antagonist mode, 1 nM T3, no GH3 cytotoxicity hit.
Set-up: species or system GH3-TRE-Luc (rat pituitary); GH3-TRE-Luc luciferase reporter, antagonist mode against 1 nM T3, loss of signal, qHTS

| SMILES | AC50 [µM] |
| --- | --- |
| O=C(CCC1CCN(Cc2ccccc2)CC1)c1ccc2c(c1)NCCCC2 [Zanapezil fumerate] | 12.4 |
| C=C/C(C)=C/C/C=C(\C)CCC=C(C)C [alpha-Farnesene] | 44.9 |
| COCc1c(C(C)C)nc(C(C)C)c(/C=C/[C@@H](O)C[C@@H](O)CC(=O)O)c1-c1ccc(F)cc1 [Cerivastatin sodium] | 13.7 |
| CC(C)OC(=O)OCOP(=O)(CO[C@H](C)Cn1cnc2c(N)ncnc21)OCOC(=O)OC(C)C [Tenofovir disoproxil fumarate] | 24.9 |
| CC(=O)[C@H]1CC[C@H]2[C@@H]3CC=C4C[C@@H](O)CC[C@]4(C)[C@H]3CC[C@]12C [Pregnenolone] | 11.6 |
| C=CCCCCCCCCC=O [Undec-10-enal] | 75.3 |
| OCc1c2ccccc2cc2ccccc12 [9-Anthracenemethanol] | 64.3 |
| CCCCC(CC)C(=O)OCCOCCOCCOCCOC(=O)C(CC)CCCC (stereo not drawn) [Tetraethylene glycol di(2-ethylhexanoate)] | 82.3 |
| NC(=O)N(O)[C@@H]1C=C[C@H](Oc2cccc(Oc3ccc(F)cc3)c2)C1 [CJ-013790] | 81.3 |
| Cc1cc(C(C)(C)C)c(O)c(C)c1Cn1c(=O)n(Cc2c(C)cc(C(C)(C)C)c(O)c2C)c(=O)n(Cc2c(C)cc(C(C)(C)C)c(O)c2C)c1=O [Cyanox CY 1790] | 66.5 |
| N[C@H](C(=O)O)[C@H](O)c1ccc(O)c(O)c1 [Droxidopa] | 29.5 |
| Cl/C(=C\n1cncn1)c1ccc(Cl)cc1Cl [Loreclezole hydrochloride] | 18.3 |
| C/C=C(/CC[C@@H](C)[C@H]1CC[C@H]2C3=CC[C@H]4[C@H](C)[C@@H](O)CC[C@]4(C)[C@H]3CC[C@]12C)C(C)C [Sitosterol alpha1] | 40.6 |
| CCCCC/C=C\C/C=C\C/C=C\CCCCC(=O)O [Gamolenic acid] | 22.9 |
| CCN(CC)CCNC(C(=O)OCCC(C)C)c1ccccc1 (stereo not drawn) [Camylofin] | > 50 |
| CC(C)c1cccc(C(C)C)c1O [Propofol] | > 50 |
| CC(C)(C)NCC(O)COc1ccc(NC(=O)NC2CCCCC2)cc1 (stereo not drawn) [Talinolol] | 26.4 |
| O=C(N[C@H]1N=C(c2ccccc2F)c2cccc3c2N(CC3)C1=O)c1cc2ccccc2[nH]1 [Pranazepide] | 12.1 |
| CCCOc1ccc(C(=O)OCCN(CC)CC)cc1N [Proparacaine hydrochloride] | > 50 |
| CCCCCCCCCC/C=C/C1CC(=O)OC1=O (stereo not drawn) [3-(Dodecenyl)dihydro-2,5-furandione] | > 90 |

| SMILES | AC50 [µM] |
| --- | --- |
| C(CCOCC1CO1)COCC1CO1 (stereo not drawn) [1,4-Butanediol diglycidyl ether] | 37.9 |
| C#C[C@]1(OC(C)=O)CC[C@H]2[C@@H]3CCC4=CC(=O)CC[C@@H]4[C@H]3CC[C@@]21C [Norethindrone acetate] | 10 |
| CC(C)(C)c1ccc2c(S(=O)(=O)O)c(C(C)(C)C)ccc2c1 [Sodium dibunate] | > 50 |
| CC(C)C(C(=O)OC(C#N)c1cccc(Oc2ccccc2)c1)c1ccc(Cl)cc1 (stereo not drawn) [Fenvalerate] | 37.1 |
| Oc1ccccc1/C=N/Cc1ccccc1 [Norletimol] | > 50 |
| CCOCN(C(=O)CCl)c1c(C)cccc1CC [Acetochlor] | 75.3 |
| CCCCc1c(C)nc(NCC)nc1OS(=O)(=O)N(C)C [Bupirimate] | > 90 |
| CCN(CCCCOC(=O)c1ccc(OC)c(OC)c1)C(C)Cc1ccc(OC)cc1 (stereo not drawn) [Mebeverine hydrochloride] | 13.7 |
| CC(C)OC(=S)S [Proxan-sodium] | > 90 |
| CC(C)(C)C(=O)OCOP(=O)(COCCn1cnc2c(N)ncnc21)OCOC(=O)C(C)(C)C [Adefovir dipivoxil] | 46.6 |
| CCCCCCCCCCCCCC(=O)OCC(O)CO (stereo not drawn) [Tetradecanoic acid, 2,3-dihydroxypropyl ester] | 61.9 |
| CCCCCCCCCCCCCOS(=O)(=O)O [Sodium tridecyl sulfate] | 67.6 |
| CCCC1O[C@@H]2C[C@H]3[C@@H]4CCC5=CC(=O)C=C[C@]5(C)[C@H]4[C@@H](O)C[C@]3(C)[C@]2(C(=O)CO)O1 (stereo partly drawn) [Budesonide] | > 50 |
| CCOC1O[C@H]([C@@H](COCc2ccccc2)OCc2ccccc2)[C@H](OCc2ccccc2)[C@H]1O (stereo partly drawn) [Tribenoside] | 11.1 |
| CCCC(=O)O[C@]1(C(=O)CCl)[C@@H](C)C[C@H]2[C@@H]3CCC4=CC(=O)C=C[C@]4(C)[C@@]3(F)C(=O)C[C@@]21C [Clobetasone butyrate] | 32.9 |
| COC(=O)[C@H](c1ccccc1Cl)N1CCc2sccc2C1 [Clopidogrel hydrogen sulfate] | 45.8 |
| CC1(C)C(C=C(Cl)Cl)[C@@H]1C(=O)O[C@@H](C#N)c1ccc(F)c(Oc2ccccc2)c1 (stereo partly drawn) [Cyfluthrin] | 39.9 |
| C=CC(C)(CCC=C(C)C)OC(=O)/C=C/c1ccccc1 (stereo not drawn) [Linalyl cinnamate] | 73.9 |
| CCC(=O)Nc1ccc(Cl)c(Cl)c1 [Propanil] | 92.4 |
